Screens as filed in PubChem.
Hits are enriched below; roughly 4.1% of the tested compounds scored in any of these assays.
Rv3671c protease: inhibits the M. tuberculosis serine protease Rv3671c; AID 2606; inhibition, % at 5.96 µM; 320,000 tested, 0.048% active; P9WHR9; in the data active means inhibition above about 38%;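 further: extracellular domain of Rv3671c used as enzyme; 0% = enzyme with DMSO and 100% = no enzyme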
GDH-TPI inh: inhibits GDH-TPI coupling enzymes, artifact for Mtb FBA screen. GDH-TPI coupled enzyme counterscreen, NADH absorbance. inhibition, % at 4.8 µM. 360,000 tested, 1.2% active. AID 588335; in the data active means inhibition above about 30%;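 further: 0% = DMSO wells and 100% = wells lacking the enzyme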
UGM FP inh: Mtb UDP-galactopyranose mutase inhibition. purified UGM, fluorescence polarization probe displacement. AID 504406. P9WIQ1. inhibition, % at 10 µM. 320,000 tested, 0.06% active; in the data active means inhibition above about 10%, passing the limit was not always enough
RecA splice inh: Mtb RecA intein splicing inhibition; cell-free RecA intein splicing, fluorescence; P9WHJ3; inhibition, % (concentration not given with the values); 290,000 tested, 0.75% active; in the data active means inhibition above about 30%;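 further: 0% = vehicle wells and 100% = reference inhibitor control wells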
Vc quorum ag: quorum light induction in luxS cqsA deficient V. cholerae. 350,000 tested, 0.16% active. V. cholerae BH1578 lux reporter, luminescence, 6 h. activation, % at 18.7 µM; in the data active means activation mostly above about 9.7%, no sharp cut-off
Mtb FBA inh: inhibits M. tuberculosis FBA enzyme; P9WQA3; purified M. tuberculosis FBA, fluorescence read-out; inhibition, % at 1 µM; 360,000 tested, 2.3% active; AID 588726; in the data active means inhibition above about 27%;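 further: 0% = vehicle and 100% = reference inhibitor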
An asterisk follows results filed as active; i = inactive; / = no result shown; + = active, no number.

SMILES	Rv3671c protease	GDH-TPI inh	UGM FP inh	RecA splice inh	Vc quorum ag	Mtb FBA inh
Cc1cc(C)cc(Cn2c3ccc(NC(=O)NCCc4cccs4)cc3c(=O)n2C)c1	/	4.0	/	/	0.3	171.1*
CCc1ccc(C(=O)OCC(=O)N2CCCCCC2)cc1	-10.4	-2.1	1.4	/	3.1	0.8
Cc1ccc(CNc2ccc(O)cc2)cc1	/	6.2	/	85.3*	-10.0	-0.7
COc1c2ccoc2nc2c(OC)c(O)ccc12	11.8	9.0	0.3	-5.7	-0.4	6.0
NS(=O)(=O)c1ccc(Cc2ncc(C(F)(F)F)cc2Cl)s1	3.0	-3.0	-1.4	2.2	0.3	1.1
Cc1ccc(NC(=O)C2CC(=O)N/C(=N/N=C/c3ccco3)S2)cc1C (configuration not stated)	-84.3	51.9*	1.2	1.4	-0.2	-1.9
Cn1c2nc(=O)n(-c3ccccc3)c(=O)c-2nc2c1CCCC2	/	19.1	/	/	-2.9	183.8*
Cc1c(C(=O)Nc2nnc(C3CC3)s2)oc2c(Cl)cccc12	-7.1	37.1*	1.4	-0.7	-0.4	2.1
CCOc1cc(C2NN=C(c3ccc(C)cc3)S2)ccc1O (configuration not stated)	5.7	34.4*	0.8	/	-0.3	3.9
Cc1c(CCC(=O)NCCCN2CCCC2=O)c(=O)oc2cc(O)ccc12	0.3	18.6	3.5	-54.5	0.2	+
CCOc1ccc2cc(S(=O)(=O)N3CCOCC3)ccc2c1	5.9	-15.7	1.9	-0.1	73.8*	9.7
O=C1C(=O)c2cccnc2-c2ncccc21	/	/	/	/	/	-59.7
Cc1nnc(SCc2c(Cl)cccc2Cl)n(N)c1=O	-4.5	-5.1	-2.0	0.6	57.5*	3.2
Clc1ccccc1CN1CCN(/N=C/C=C/c2ccco2)CC1	-13.0	41.5*	-1.3	5.0	-0.4	-0.9
COc1ccc(COc2cc(-c3cccc(OC)c3)nc3ccc(NC(=O)c4ccc(N(C)C)cc4)cc23)cc1	-61.1	37.9*	2.0	-0.3	i	8.2
COc1ccc(-c2cc(C#N)nc(Oc3ccc(Cl)cc3)n2)cc1	5.2	3.4	-0.1	1.3	-0.3	1.6
COCC(C)NC(=O)CSc1ncnc2sc(-c3ccccc3)cc12 (configuration not stated)	-5.4	14.0	-0.9	2.1	0.6	5.5
CC(C)(OC(=O)c1ccc(F)cc1)c1cc2ccccc2c(=O)o1	5.8	-10.0	-0.5	/	-0.3	0.4
N/C(=N/OC(=O)c1ccccc1Cl)c1ncc([N+](=O)[O-])s1	-5.7	17.2	1.9	-2.4	i	0.3
c1ccc(-n2nc3c(ccc4cnnc43)[nH]2)cc1	-11.1	26.9	-0.9	-2.0	-0.6	143.7*
CCn1nc(C)c(C2C(C#N)=C(N)Oc3n[nH]c(C)c32)c1C (configuration not stated)	-0.5	4.0	-2.3	41.6*	2.1	1.4
O=C(CCl)NCC1CCCO1 (configuration not stated)	-1.6	-2.2	0.9	-0.8	-0.5	8.6
COCCNC(=O)C1(C)CCN(C(=O)c2cccc(C)c2C)C1 (configuration not stated)	/	-6.7	/	/	-0.6	-1.9
CN(C)c1ccc2cc(S(=O)(=O)O)cc(O)c2c1	/	15.3	/	/	13.0	169.2*
Clc1c(CSc2nc3ccccc3o2)nc2ccccn12	6.1	8.4	-3.4	-2.0	i	0.0
SMILES	Rv3671c protease	GDH-TPI inh	UGM FP inh	RecA splice inh	Vc quorum ag	Mtb FBA inh
C=CCNc1nc(N)c(C(=C(C#N)C#N)c2ccc(Br)cc2)s1	-10.0	13.5	0.7	-9.0	i	125.9*
CCOc1ccc(-n2nnnc2SCC(=O)Nc2ccc(NC(C)=O)cc2)cc1	-6.1	11.1	-1.7	1.0	i	0.1
Cc1c(NC(=O)COC(=O)/C=C/c2ccccc2Br)c(=O)n(-c2ccccc2)n1C	-5.7	-5.6	1.3	/	-3.7	0.2
COc1cc(Cn2c3ccc(NC(=O)CCc4cccnc4)cc3c(=O)n2C)ccc1F	/	2.7	/	/	i	177.4*
C[C@H]1CN([C@@H](C)CO)S(=O)(=O)c2ccc(-c3ccncc3)cc2O[C@H]1CN(C)C(=O)c1cccc(F)c1	/	-5.2	/	/	0.1	1.2
Cc1nn2c(-c3cccnc3)ccnc2c1-c1ccccc1	2.5	4.0	-4.7	-0.3	2.5	0.4
CSc1nc(N)c(C#N)c(-c2ccc(Cl)cc2)c1C#N	-54.7	32.8*	0.0	0.7	-0.5	4.0
COc1ccc(C2CC(c3ccccc3)=NN2c2ccc(S(N)(=O)=O)cc2)cc1 (configuration not stated)	-2.4	10.7	-2.2	-10.9	/	+
C=CCn1cc(-c2ccc(Cl)cc2)cc(C#N)c1=O	4.0	10.9	-6.8	-0.4	-0.7	18.6
Cc1cc(-c2ccccc2)c2c3c(cn2n1)c(=O)n(C)c(=O)n3C	5.0	2.8	2.2	-1.2	-0.3	0.7
Nc1ccc(-c2nc3ccccc3s2)cn1	0.4	23.3	-1.8	-1.1	-0.3	+
COc1cc(-c2nc3ccc(C)cn3c2NCc2ccccc2)ccc1SC1CCCCC1	4.7	12.3	-1.0	0.2	-19.1	38.7*
Cc1ccccc1NC(=O)C(C)OC(=O)C1CC(=O)N(Cc2ccco2)C1 (configuration not stated)	1.2	4.8	-1.4	/	0.0	0.4
CC(=O)N(c1ccccc1C)C1CCCC1	5.8	-5.9	1.1	-0.7	-0.5	-2.7
CCc1cc2c(=O)c(-c3nc4ccccc4n3C)c(C)oc2c(CN2CCN(CCO)CC2)c1O	3.0	35.1*	-0.2	-2.7	i	11.9
CC(=O)c1ccc([N+](=O)[O-])cc1	-1.2	0.0	1.0	/	-0.4	1.7
CCN1CCCC1CNC(=O)Cn1nc(C)n2nc(-c3ccccc3)cc2c1=O (configuration not stated)	-6.8	3.7	-1.1	-0.7	-0.2	0.1
O=c1ccc2cc(O[C@@H]3O[C@@H](CO)[C@H](O)[C@@H](O)[C@@H]3O)c(O)cc2o1	7.0	5.6	-1.9	i	0.1	+
CCCCn1nc2cc(C(=O)NCc3ccccc3OC)ccc2c1OCC	-3.3	-8.4	2.2	1.3	-8.3	19.2
COc1ccccc1OCc1nnc(SCC(=O)Nc2nnc(C3CC3)s2)n1C	3.7	-1.1	0.7	-0.8	-0.2	174.8*
COc1ccc(-c2ccc(OC)cc2C(=O)O)cc1	-5.7	-15.2	-1.3	0.9	i	4.4
COc1ccc(C(=O)NCC(=O)OCc2c(Cl)cccc2Cl)cc1OC	/	1.1	/	/	0.7	3.9
COC(=O)Cc1c(C)c2ccc(O)c(CNCc3ccc(OC)c(OC)c3)c2oc1=O	/	23.6	1.5	-187.0	i	+
O=C(Cn1cc(COc2ccc3ccc(=O)oc3c2)nn1)c1ccc(O)cc1	/	41.2*	/	/	-0.2	7.4
CC(CC(=O)Nc1ccc2c(c1)c(=O)n(C)n2-c1ccccc1F)c1ccccc1 (configuration not stated)	/	11.0	/	/	-0.4	139.3*
CC(=O)Nc1cccc(OCCCOc2cccc([N+](=O)[O-])c2)c1	/	4.3	/	/	-1.2	-2.4
